Shown are actives, neighbours in structure and some others; about 11% of the full set was active somewhere.
HPGD inh: qHTS Assay for Inhibitors of HPGD (15-Hydroxyprostaglandin Dehydrogenase); 15-hydroxyprostaglandin dehydrogenase [NAD(+)] (Homo sapiens), P15428; purified HPGD, NADH fluorescence kinetic, PGE2 substrate; Potency, µM, usual class: inhibitors; 4.3% of 150,000 active; AID 894, 2007; active = well fitted inhibition curve with a large enough effect, not every such curve was filed as active; inconclusive = small, poorly fitted or top-dose-only effect, or another doubt; inactive = no such curve, though single readings can be large or run the other way
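NADH formation kinetics: reaction with 30 uM PGE2 and 1 mM NAD+ (final), 20 nM enzyme, Tris-HCl pH 8 with Tween 20, after 15 min compound preincubation at room temperature. Fluorescence change, last versus first of five reads.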
CBFb RUNX1 block: qHTS Assay for Compounds Blocking the Interaction Between CBF-beta and RUNX1 for the Treatment of Acute Myeloid Leukemia. AID 1477, 2009. 230,000 tested, under 10 active. AlphaScreen CBFb-His/RUNX1-biotin binding, biochemical. Runt-related transcription factor 1 (Homo sapiens) + Core-binding factor subunit beta …. Potency, µM (doses to about 59.8 µM), actives largely listed as inhibitors
Target sequence (Q01196 whole entry, looked up): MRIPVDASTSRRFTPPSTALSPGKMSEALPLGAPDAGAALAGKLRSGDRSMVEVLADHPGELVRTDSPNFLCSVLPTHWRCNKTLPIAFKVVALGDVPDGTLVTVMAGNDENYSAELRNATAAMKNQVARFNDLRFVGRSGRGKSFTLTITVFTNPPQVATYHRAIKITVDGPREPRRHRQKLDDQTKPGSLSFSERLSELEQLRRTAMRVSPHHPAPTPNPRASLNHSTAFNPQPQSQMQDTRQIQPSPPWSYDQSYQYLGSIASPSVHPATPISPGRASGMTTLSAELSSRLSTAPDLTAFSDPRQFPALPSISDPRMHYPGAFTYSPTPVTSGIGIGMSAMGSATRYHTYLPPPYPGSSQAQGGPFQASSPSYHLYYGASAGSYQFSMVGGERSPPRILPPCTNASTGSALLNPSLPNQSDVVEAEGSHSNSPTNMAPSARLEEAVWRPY
Target sequence (Q13951 whole entry, looked up): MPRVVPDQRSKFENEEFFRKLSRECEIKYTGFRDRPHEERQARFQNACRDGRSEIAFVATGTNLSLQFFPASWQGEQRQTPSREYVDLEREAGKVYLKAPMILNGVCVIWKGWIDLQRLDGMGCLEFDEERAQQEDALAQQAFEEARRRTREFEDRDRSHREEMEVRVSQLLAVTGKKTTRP
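Inhibition was taken as any reduction in AlphaScreen signal from the CBF-beta–RUNX1 pair (His and biotin tags, 30 nM each), measured after compound (15 min) and bead (90 min) incubations at room temperature.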
ALDH1A1 inh: qHTS Assay for Inhibitors of Aldehyde Dehydrogenase 1 (ALDH1A1); Aldehyde dehydrogenase 1A1 (Homo sapiens), P00352; Purified ALDH1A1, NADH fluorescence, propionaldehyde substrate; Potency, µM (top dose mostly 75.3 µM), actives largely listed as inhibitors; 7.3% of 220,000 active; active = well fitted inhibition curve with a large enough effect, not every such curve was filed as active; inconclusive = small, poorly fitted or top-dose-only effect, or another doubt; inactive = no such curve, though single readings can be large or run the other way
HTT aggregate: qHTS Multiplex Assay to Identify Dual Action Probes in a Cell Model of Huntington: Aggregate Formation (GFP); Potency, µM (series often up to 46.1 µM), most hits filed as inhibitors; 1.1% of 220,000 active; PC12 HttQ103-GFP aggregates, Acumen cytometry, 40 h; also: nearly all actives have a fitted effect of over 60% in size
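PC12/HTTQ103-GFP, ecdysone-inducible; teb 100 nM; cpd qHTS titration; GFP aggregates read on laser cytometer, Ex 488/Em 500-530 nm.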
HTT ATP protect: qHTS Multiplex Assay to Identify Dual Action Probes in a Cell Model of Huntington: Cytoprotection (ATP). PC12 HTT-Q103 induced, cytoprotection, ATP luminescence, 40 h. Potency, µM (doses to about 56.4 µM), usual class: activators. 0.14% of 230,000 active; also: nearly all actives have a fitted effect of over 45% in size
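Compounds added alongside 100 nM tebufenozide, which induces toxic Q103 huntingtin exon 1-GFP in stable PC12 cells; surviving cells quantified by luminescent ATP measurement. Medium: phenol red-free DMEM, 5% equine and 5% calf serum.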
PNC assembly inh: High Content Assay for Compounds that inhibit the Assembly of the Perinucleolar Compartment; 3.1% of 140,000 active; activity change (PNC), negative = inhibition, % at 10 µM; PC3M PTB-GFP, PNC prevalence imaging, 16 h; active compounds read low;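 active = readout at or below -70, meaning at least 70% loss of cells showing the perinucleolar compartment, a nuclear body marking cancer cells; inconclusive = readout between -30 and a set limit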
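Read-out is percentage of cells bearing a perinucleolar compartment, from automated 20x imaging of fixed, Hoechst-stained PC3M PTB-GFP cells. Cells were seeded 4 h, then exposed 16 h to compound (23 nl of library stock) in duplicate plates.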
Of the large screens only hits and unclear results are named; the others gave an inactive call. Unless noted, calls follow the shape of the dose curve; as a rule, active = well fitted curve in the direction sought with a large enough effect; inconclusive = small, poorly fitted or top-dose-only effect, or another doubt; inactive = no such curve, though single readings can be large; an effect the other way counts as inactive or inconclusive.

CC(=O)N[C@H]1[C@H](O[C@@H]2c3ccc(c(Cl)c3)Oc3cc4cc(c3O[C@@H]3O[C@H](CO)[C@@H](O)[C@H](O)C3C)Oc3ccc(cc3Cl)C[C@H]3NC(=O)[C@@H](N)c5ccc(O)c(c5)Oc5cc(O)cc(c5)[C@H](NC3=O)C(=O)N[C@H]4C(=O)N[C@H]3C(=O)N[C@@H]2C(=O)N[C@@H](C(=O)O)c2cc(O)cc(O[C@H]4O[C@H](CO)[C@@H](O)C(O)[C@@H]4O)c2-c2cc3ccc2O)O[C@H](CO)[C@@H](O)[C@@H]1O (some centres not stated)	none (no result: HPGD inh, CBFb RUNX1 block, ALDH1A1 inh, PNC assembly inh)
O=C(COc1ccccc1Cl)N1CCN(c2ccc([N+](=O)[O-])c(N3CCOCC3)c2)CC1	ALDH1A1 inh 11.2µM, PNC assembly inh inconclusive
CCCCSc1nnc(-c2ccc(C)cc2)c2ccccc12	ALDH1A1 inh inconclusive, HTT aggregate 11.2µM (no result: HTT ATP protect)
CCCc1[nH]n(-c2nc3ccccc3s2)c(=O)c1C=NCC(C)C	ALDH1A1 inh 12.6µM, HTT aggregate inconclusive
CC(N=C1NS(=O)(=O)c2ccccc21)C(=O)N1CCc2ccccc2C1 (configuration not stated)	none (no result: HPGD inh, PNC assembly inh)
CCCCCCCCCCCCCC[C@@H](O)[C@@H](O)[C@@H](N)CO	none (no result: HPGD inh, ALDH1A1 inh, HTT aggregate, HTT ATP protect, PNC assembly inh)
COc1ccc(C(C)=O)cc1CSc1nc(C)cc(C)n1	ALDH1A1 inh inconclusive (no result: HPGD inh, HTT ATP protect, PNC assembly inh)
CCCc1[nH]nc2c1C(c1cccc(OC(=O)c3ccco3)c1)C(C#N)=C(N)O2 (configuration not stated)	ALDH1A1 inh 8.9µM
CC(C)c1nnc(NC(=O)c2sc3ccccc3c2Cl)s1	ALDH1A1 inh inconclusive
CCn1c(=S)sc2c(=O)n(-c3ccccc3)c(=S)[nH]c21	ALDH1A1 inh inconclusive (no result: HPGD inh, PNC assembly inh)
O=C(CCCC(=O)N(c1ccc2c(c1)OCCO2)C(C(=O)NC1CCCCC1)c1ccc(F)cc1)Nc1ccccn1 (configuration not stated)	PNC assembly inh inconclusive
O=C(CCn1nnc2ccccc21)Nc1nnc(COc2ccccc2F)s1	none
CCOC(=O)c1c(C)[nH]c(C(=O)COC(=O)CSC)c1C	PNC assembly inh -85
Cc1ccc(C)n1-c1sc2c(c1C(=O)O)CCCC2	CBFb RUNX1 block inconclusive, ALDH1A1 inh 28µM, HTT aggregate inconclusive (no result: HTT ATP protect)
Cc1c(C(=O)NN2CCCCC2)nn(-c2ccc(Cl)cc2Cl)c1-c1ccc(Cl)cc1	none (no result: HPGD inh, CBFb RUNX1 block, ALDH1A1 inh, PNC assembly inh)
N#Cc1c(/N=C/C=C/c2ccccc2)sc2c1CCCC2	HPGD inh 22.4µM, ALDH1A1 inh 7.94µM
C/C=C/c1ccc(OCCCNC)c(OC)c1	ALDH1A1 inh 28µM
COc1ccc(C(C)C(=O)c2ccc(O)cc2O)cc1 (configuration not stated)	none (no result: HTT aggregate, PNC assembly inh)
CCOC(=O)C(C(=O)OCC)C1CS(=O)(=O)CC1C(C(=O)OCC)C(=O)OCC (configuration not stated)	none
COc1cc(-c2nc(S(=O)(=O)c3ccc(Cl)cc3)c(N3CCOCC3)o2)cc(OC)c1OC	ALDH1A1 inh 1µM
Cc1ccc2[nH]c(=O)c(CN(C(=O)c3cccs3)c3ccccc3)cc2c1	PNC assembly inh -85
COc1ccc(Cc2nnc(NC(=O)C3CCCO3)s2)cc1 (configuration not stated)	ALDH1A1 inh inconclusive, PNC assembly inh -123
CN(C)c1nc(-c2cccc(NS(C)(=O)=O)c2)nc2ccccc12	none (no result: HPGD inh, CBFb RUNX1 block, HTT aggregate, PNC assembly inh)
COc1cccc(NC(=O)N2CCN(Cc3nc4ccccc4c(=O)[nH]3)CC2)c1	none (no result: HPGD inh, CBFb RUNX1 block, ALDH1A1 inh, HTT aggregate, PNC assembly inh)
CSc1nc(N)c2ncn([C@@H]3O[C@H](COP(=O)(O)OP(=O)(O)O)[C@H](O)[C@H]3O)c2n1	none (no result: HTT aggregate, HTT ATP protect, PNC assembly inh)
CC(C)(C)NC(=O)C(=O)NNC(=O)c1cccc(F)c1	HTT aggregate 0.63µM, HTT ATP protect inconclusive (no result: HPGD inh, PNC assembly inh)
